Test results published in PubChem BioAssay (NCATS).
Results filed as inconclusive are left out. Where a call stands in place of a potency, no number is given. Values without a mark were called inactive. Active and inactive are the calls of the source. Calls follow the shape of the dose curve; as a rule, active = well fitted inhibition curve with a large enough effect; inconclusive = small, poorly fitted or top-dose-only effect; inactive = flat fitted curve, though single readings scatter.

The compounds below were run against Calcium and integrin-binding protein 1 (Homo sapiens) (UniProt Q99828) (assay: Primary qHTS for Identification of Calcium Integrin Binding Protein 1 (CIB1) Competitor (AID 1508620; also: top concentration of the series differs between compounds)). Details: CIB1-GST / FITC-alphaIIb peptide fluorescence polarization; series mostly up to 114 µM.
Sequence of Calcium and integrin-binding protein 1 (Homo sapiens) (Q99828 whole entry, looked up): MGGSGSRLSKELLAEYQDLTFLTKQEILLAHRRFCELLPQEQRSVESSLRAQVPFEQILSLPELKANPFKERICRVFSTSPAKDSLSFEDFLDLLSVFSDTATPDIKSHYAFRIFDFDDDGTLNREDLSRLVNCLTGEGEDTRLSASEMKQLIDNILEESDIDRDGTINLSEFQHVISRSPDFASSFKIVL
Summary of the method: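 Fluorescence polarization competition: GST-tagged CIB1 (1 uM final) preincubated with compound 15 min at room temperature, then FITC-labelled alphaIIb peptide (100 nM final) added. After 15 min at room temperature, polarization read at Ex 480/Em 540.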

Structure (SMILES) | Potency | activity change, negative = inhibition
CC12CCC(OC3OC(CO)C(O)C(OC4OC(CO)C(O)C(O)C4O)C3O)CC1CCC1C2CCC2(C)/C(=C3/COC(=O)C3)CCC12O (stereo not drawn) | inactive | 
CC(C)C(CO)Nc1nc(Nc2ccc(C(=O)O)c(Cl)c2)c2ncn(C(C)C)c2n1 (stereo not drawn) | inactive | 
O=C1N=C(N2CCOCC2)CN1c1ccc(Cl)cc1 | inactive | 
COC(=O)C1=C2Nc3ccccc3C23CCN2CCCC(C(C)O)(C1)C23 (stereo not drawn) | inactive | 
O=C(CCCCN1CCOCC1)Nc1ccc(-c2cccnc2)cc1 | inactive | 
C=C1CCC2C(C)(C)C(O)CCC2(C)C1CCC(C)CCOC(C)=O (stereo not drawn) | inactive | 
Cc1cc(C)nc(NS(=O)(=O)c2ccc(NC(=S)NC(=O)COc3ccc(Br)cc3Cl)cc2)n1 | inactive | 
Cc1c[nH]c2nccc(Oc3c(F)cc(Nc4cc(Cl)nc(N)n4)cc3F)c12 | inactive | 
O=C(NCc1cccc(O)c1)c1cc2cc(F)ccc2[nH]1 | inactive | 
CC(C)c1ccc2c(c1)C(=O)CC1[C@@](C)(C(=O)O)CCC[C@]21C (stereo partly drawn) | inactive | 
CCCN1CCC(c2cccc(S(C)(=O)=O)c2)CC1 | inactive | 
COC(=O)CC(C)(O)CC(=O)OCc1ccc(O[C@@H]2O[C@H](CO)[C@@H](O)[C@H](O)[C@H]2O)cc1 (stereo partly drawn) | inactive | 
CC1=C(C(=O)O)/C(=C/CO[C@@H]2O[C@H](COC(=O)/C=C/c3ccc(O)cc3)[C@@H](O)[C@H](O)[C@H]2O)C(O)C1 (stereo partly drawn) | inactive | 
C[C@@H]1CC[C@]2(C(=O)O[C@@H]3O[C@H](CO)[C@@H](O)[C@H](O)[C@H]3O)CC[C@]3(C)C(=CCC4[C@@]5(C)C[C@@H](O)[C@H](O)[C@@](C)(C(=O)O[C@H]6[C@H](O)C[C@@]7(C)C(CC[C@]8(C)C7CC=C7[C@H]9[C@](C(=O)O[C@@H]%10O[C@H](CO)[C@@H](O)[C@H](O)[C@H]%10O)(CC[C@@H](C)[C@@]9(C)O)CC[C@]78C)[C@@]6(CO)C(=O)O)C5CC[C@]43C)[C@@H]2[C@]1(C)O (stereo partly drawn) |  | 3.8% [at 12.4 µM]
C=C[C@H]1[C@H](O[C@@H]2O[C@H](CO)[C@@H](O)[C@H](O)[C@H]2O)OC=C(C(=O)OC)[C@H]1CC(=O)O | inactive | 
O=C(C(c1ccccc1)c1ccccc1)N1CCN(CC(O)COc2cccc3ncccc23)CC1 (stereo not drawn) | inactive | 
COc1cc2ncnc(Nc3ccc(O)cc3)c2cc1OC | inactive | 
C[C@]12C=C[C@@]3(CCC4[C@](C)(CO)CCC[C@@]4(C)C3CC1)C2 (stereo partly drawn) | inactive | 
CC[C@H](C)[C@H](NC(=O)[C@H]([C@@H](C)CC)N(C)C(C)=O)C(=O)N[C@H](C(=O)N[C@@H](CC(C)C)C(=O)[C@@]1(C)CO1)[C@@H](C)O | inactive | 

Structure (SMILES) | Potency | activity change, negative = inhibition
CC(=O)N[C@@H](C(=O)O[C@H]1CCC(C)(C)[C@@H]2CCC3=C(COC3=O)[C@@]12C)C(C)C | inactive | 
CC(O)/C=C/C1C(C)C(O[C@@H]2O[C@H](CO)[C@@H](O)[C@H](O)[C@H]2O)C(O)CC1(C)C (stereo partly drawn) | inactive | 
CCC(C)C(=O)OC1CC(C)C=C2C=CC(C)C(CCC(O)CC(O)CC(=O)O)C21 (stereo not drawn) | inactive | 
CC(Cc1cc2c(c(C(N)=O)c1)N(CCCO)CC2)NCCOc1ccccc1OCC(F)(F)F (stereo not drawn) | inactive | 
C=C1C(O)C[C@@H]2C(C(=O)O)=CO[C@@H](O[C@@H]3O[C@H](CO)[C@@H](O)[C@H](O)[C@H]3OC(=O)c3ccc(O)cc3)[C@H]12 (stereo partly drawn) | inactive | 
C=CCC1=C[C@]2(OC)[C@H](C)[C@@H](c3ccc(O)c(OC)c3)O[C@]2(OC)CC1=O | inactive | 
CC1(C)CCC(C)(C)c2cc(C3(c4ccc(C(=O)O)cc4)OCCO3)ccc21 | inactive | 
C=C1CCC2C(C)(C)C(O)CCC2(C)C1CCC(C)CCO (stereo not drawn) | inactive | 
COc1ccc(C(=O)Nc2ncc(-c3ccc(C(=O)O)cc3)s2)cc1 | inactive | 
C/C=C/C=C/C(O)=C1\C(O)=C(C)C(=O)[C@@]2(C)OC(=O)[C@@](C)(NC(=O)/C=C/C(=O)O)[C@@H]12 | inactive | 
C[C@H](N)C(=O)N[C@@H](Cc1ccc(O)cc1)C(=O)N1CCC[C@H]1C(=O)NCC(=O)N[C@@H](CCCCN)C(=O)N[C@@H](Cc1ccccc1)C(N)=O | inactive | 
Cn1nc(C(C)(C)C)cc1C(=O)NC(Cc1cccc(Cl)c1)C(=O)NCC#N (stereo not drawn) | inactive | 
Cn1c(=O)cc(N2CCCC(N)C2)n(Cc2cc(F)ccc2C#N)c1=O (stereo not drawn) | inactive | 
CC(=O)OC[C@H]1O[C@H](O[C@]2(CO)O[C@H](CO)[C@@H](OC(=O)/C=C/c3ccccc3)[C@@H]2O)[C@H](O)[C@@H](O)[C@@H]1O | inactive | 
CC(C)/C=C1\NC(=O)C(C(C)C)n2c1nc1c(c2=O)C=CC=CO1 (stereo not drawn) | inactive | 
COc1ccc(/C=C/C(=O)O[C@@H]2[C@@H](O)[C@@H](O)[C@H](O[C@@H]3C=C(CO)[C@H]4[C@H](O[C@@H]5O[C@H](CO)[C@@H](O)[C@H](O)[C@H]5O)OC=C[C@H]43)O[C@H]2C)cc1O | inactive | 
C=C1CCCC2(C)CC3(OC)OC(=O)C(C)=C3CC12 (stereo not drawn) | inactive | 
C=C(C)C(=O)O[C@H]1C[C@@](C)(O)C(=O)CC(O)/C(C)=C\[C@H]2OC(=O)C(=C)[C@H]12 (stereo partly drawn) | inactive | 
CCc1cccc(CC)c1NC(=O)c1nn(C)c2c1CCc1cnc(Nc3ccc(C(=O)NC4CCN(C)CC4)cc3OC(F)(F)F)nc1-2 | inactive | 
